Measured values: PubChem BioAssay

target: Dickkopf-related protein 1 (Homo sapiens) (UniProt O94907); experiment: DKK1 binders on small-molecule microarrays, primary screen, biochemical, small-molecule microarray, 635 nm fluorescence scan (AID 1106); conditions: DKK1 binding, higher = more signal;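 further: score merges emission near 667 nm with signal to noise over three replicate slides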
Sequence (O94907 whole entry, looked up): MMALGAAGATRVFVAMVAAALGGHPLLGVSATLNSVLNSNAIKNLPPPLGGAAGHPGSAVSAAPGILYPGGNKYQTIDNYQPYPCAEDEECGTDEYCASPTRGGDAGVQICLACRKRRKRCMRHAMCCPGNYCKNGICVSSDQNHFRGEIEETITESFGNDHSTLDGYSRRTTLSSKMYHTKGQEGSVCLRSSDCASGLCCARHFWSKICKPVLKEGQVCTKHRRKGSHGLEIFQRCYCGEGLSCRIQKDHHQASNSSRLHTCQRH

Row | Compound | composite z-score
1 | CCCN1C(=O)[C@]2(Cc3ccccc31)N=C(c1ccc(OCCCO)cc1)O[C@@H]2c1ccccc1 | -0.303
2 | C[N+](C)(C)CCCCCCNC(=O)[C@@H]1C[C@@H]2C(=O)N3CCC[C@H]3C(=O)N2[C@@H]1c1ccc(O)cc1 | 1.25
3 | CCOC(=O)C[C@H]1[C@H](OC(=O)c2ccc(C(=O)c3ccccc3)cc2)[C@@H](NC(=O)CC(C)C)c2cc(OCCCO)ccc2N1C(=O)c1ccccc1 | 0.95
4 | CC1CC/C=C\[C@H]2OC34C=CCN(C(C)C)C(=O)[C@H]3N(CCO)C(=O)[C@@H]4C2C(=O)O1 (some centres undefined) | -1.28
5 | [N-]=[N+]=Nc1ccccc1C[C@]1(C(=O)N2CCOCC2)COC(c2ccc(OCCCO)cc2)=N1 | -0.259
6 | CCCCCCc1nc(Cc2cc(OC)c(OC)c(OC)c2)cc2c1[Si](C(C)C)(C(C)C)OC2 | 0.5

tested on: Inhibin beta A chain (activin A); experiment: INHBA (activin A) binders on microarrays, primary screen, biochemical, small-molecule microarray, 635 nm fluorescence scan (AID 1107); conditions: small-molecule microarray binding, higher = more signal;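 further: mouse activin A protein probed at 4.33 µg/mL on printed slides; score merges bound-protein fluorescence near 667 nm with spot signal-to-noise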

Row | Compound | composite z-score
7 | CO[C@H]1O[C@H](CO)[C@@H](OC(=O)Nc2ccc3c(c2)OCO3)[C@H](OC(=O)Nc2ccc3c(c2)OCO3)[C@@H]1OC(=O)Nc1ccc2c(c1)OCO2 | 0.762
8 | CCCC1(C(=O)OC)C=C2C(=C(C)C(=O)C2C)CN1 (centres undefined) | 1.57
9 | CO[C@H]1O[C@H](CO)[C@@H](OC(=O)Nc2ccccc2)[C@H](OC(=O)c2cc3ccccc3[nH]2)[C@H]1OC(=O)c1cc2ccccc2[nH]1 | 0.9
10 | O=C1O[C@H](c2ccccc2)[C@H](c2ccccc2)N2[C@H]1[C@@H](C(=O)O)[C@]1(C(=O)Nc3ccc(C#CCCO)cc31)[C@H]2c1ccccc1OCCO | 0.671
11 | CCCCC[C@H]1OC[C@@]23C=C(Br)[C@@H](CC12)[C@@]1(CO1)C3=O (some centres undefined) | 0.0936
12 | CCCCN1CC=CC23O[C@@H]4/C=C\CCC(C)OC(=O)C4[C@H]2C(=O)N(CCCO)[C@@H]3C1=O (some centres undefined) | -0.372
13 | CC[C@@H]1C=C(C(=O)O)[C@H](c2ccc(C#N)cc2)N1S(=O)(=O)c1ccc(C)cc1 | 0.264
14 | O=C1[C@H]2C=C(I)[C@H](C[C@@H]2OCCOCCO)[C@@]12CO2 | 0.555
15 | COCCOC(=O)N1C(=O)[C@@]2(c3cc(C#CC4=CCCCC4)ccc31)[C@H](C(=O)Nc1nc3ccccc3s1)[C@H]1C(=O)O[C@H](c3ccccc3)[C@H](c3ccccc3)N1[C@@H]2c1ccc(O)cc1 | 0.872
16 | COc1ccc([C@H]2OC[C@@H]3C[C@H](Cc4ccccc4)C(=O)N32)cc1 | 0.0048
17 | NC(=O)NCC#Cc1ccc2c(c1)[C@]1(C(=O)N2)[C@H](c2ccccc2OCCO)N2[C@H](c3ccccc3)[C@H](c3ccccc3)OC(=O)[C@H]2[C@@H]1C(=O)O | 0.894
18 | CC1CC/C=C\[C@H]2OC34C=CCN(c5ccc(Cl)cc5)C(=O)[C@H]3N(C(C)CO)C(=O)[C@]4(C)C2C(=O)O1 (some centres undefined) | 0.896
19 | CCOC(=O)C1=C[C@@H](C(C)C)N(S(=O)(=O)c2ccc(C)cc2)[C@H]1c1ccc(C(F)(F)F)cc1 | 0.372
20 | OCCCC1=CC(c2ccc(CN3CCCC3)cc2)N(Cc2cc3c(cc2Br)OCO3)CC1 (centres undefined) | 1.57
21 | CCCCCCCCCC(O)C1C=CC2C(=O)N(c3ccccc3)C(=O)C2N1Nc1cc(OC)c(OC)c(OC)c1 (centres undefined) | 0.655
22 | COCCCNC(=O)[C@@]1(CCC(=O)OC(C)(C)C)N=C(c2ccc(OCCCO)cc2)O[C@H]1c1ccccc1N=[N+]=[N-] | 0.739
23 | COc1cc(OC)c(C(O)C2C=CC3C(=O)N(Cc4ccccc4)C(=O)C3N2n2cnnc2)cc1Br (centres undefined) | -0.769
24 | C[N+](C)(C)CCCC[C@@H]1NC(=O)[C@@H]2C[C@H](C(=O)NCCCCCCN)[C@H](c3cccc(OCCO)c3)N2C1=O | 1.4
25 | O=C1C2C=CC(C(O)C3CC=CCC3)N(Nc3ccccc3)C2C(=O)N1c1ccccc1 (centres undefined) | 1.68
26 | C=CCNC(=O)[C@H]1[C@@H]2C(=O)O[C@@H](c3ccccc3)[C@@H](c3ccccc3)N2[C@@H](c2ccccc2OCCO)[C@]12C(=O)N(C(=O)OCCOC)c1ccc(C#CC3(O)CCCCCC3)cc12 | 1.07
27 | COCCOC(=O)N1C(=O)[C@@]2(c3cc(C#CC4=CCCCC4)ccc31)[C@H](c1ccccc1OCCO)N1[C@H](c3ccccc3)[C@H](c3ccccc3)OC(=O)[C@H]1[C@@H]2C(=O)NC[C@H](O)c1ccccc1 | 0.755
28 | CCCC[C@@H](O)C1=C(COc2ccccc2)C[C@H]2C(=O)N(Cc3ccccc3)C(=O)[C@H]2[C@H]1CO | 0.526
29 | O=C1OCCC/C=C\[C@H]2OC34C=CCN(c5ccc6ccccc6c5)C(=O)[C@H]3N(CCO)C(=O)[C@@H]4C12 (some centres undefined) | 0.0621
